The supplement of paper PMC11417369
In all, about 25,000 sequences were measured (“ln(normalized median fluorescence intensity)”: median about 7.1, highest 2% from about 10 on). The entries come from a sample that favours the highest values as a whole.

Tested on: PfSIP2 AP2 domain 1 (GST-tagged)
Experiment: gcPBM binding intensity (ln(normalized median fluorescence intensity)); higher = stronger DNA binding
Method in brief: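 Alexa488 anti-GST antibody, scanned at 488 nm, detected GST-tagged P. falciparum DNA-binding domains that had been expressed in E. coli and incubated for 1 h on an Agilent 4 × 180k array. The array carried primer-extended double-stranded 36-bp intergenic genomic probes and negative controls. Binding intensity is the highest Masliner-normalised natural-log median intensity across replicate spots of either orientation of each probe.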

Sequence	gcPBM binding intensity (ln)
CATATTCCCCCCCACACACACACACGCATACATACC [CACACA_site7148]	10.1
TTTTGTTTTTAGTTTATACACACCATATTAATATAA [CACACA_site3102]	7.27
AAGAGGATACACAATGTGCACTTTTTTTTTTTTTTT [GTGCAC_site9415]	10.5
TACCAATGCATAACGGTGCAAAAAAATAAGGAATAA	10.7
ATAAAAAACTCAGAGCGTACATAATTTTTTCTATTT [XGTACX_site2803]	7.24
AAGATAAATTATTATAAATCAATTGTGCCAACAATA [CACACA_negctrl_site144]	6.69
TTGTTAAATATTTATAAAATGAATTTAAAATGTACT [CACACA_negctrl_site665]	7.05
AGCATTTTAAGTTATACACACATTTTGAATCTATAT [CACACA_site7599]	6.89
TATTTATAAATATGTGTGCACAATTTATTTTATAAT	9.67
TAGAAAAACATTACGTGTACCAAACATCCTAGCAAC [XGTACX_site4888]	7.19
TATGGAATAAATTTATCCATACATCTTATAACATAT [XGTACX_negctrl_site500]	6.78
CATTTTTTGCTTTCAACACACATACAATATAAATAA [CACACA_site7858]	7.27
TGTAAATTATAACGTGCACACATATTTAAAATGAAA [CACACA_site8915]	10.6
TTGTATCCTTAATGCATGCACCAAATAACAAAAGTA	10.6
TATACATATATTATATGTACATATATATATAATATA [XGTACX_site2942]	7.26
AAAAAAAAAAAATAAAGTACTAAATAATACATTATA [XGTACX_site6203]	7.02
TCAGATCCATAGAAGGTGCAAATAACAAAAATACAA [GTGCAC_site9610]	10.9
CATATAAGACAAAAGGTGCAATTTTAATGCTTTTAT [GTGCAC_site9432]	9.98
CATATAATAAATAATTGTACTTGATATAATATTATG [XGTACX_site3562]	6.91
TTTATATACACACAGAAGAACAGAAATATTATATAT [TGCATGCA_negctrl_site483]	7.2
GACAATTATATGTAGGTGCATATACAAATTTTTTAA	10.9
TATGGAAGAAAATATACACACAAAAAAAAAAAATGG [CACACA_site4924]	6.99
ATATTACTAATTAATGGTACACGTTATAATAAACTA [XGTACX_site7051]	7.12
TTTTTTTATATTATACGCACTAATATATATATATAT [XGTACX_negctrl_site40]	8.94

Sequence	gcPBM binding intensity (ln)
TATAAAAAAAATTGCACACATATTATACAGGACGAC [CACACA_site701]	7.96
GTATGTAATATTTTAGTGCAAAAAAAAAAAAAAAAA [GTGCAC_site9790]	8.3
ATATAATCTGAGTGCACACAAATAAATAAACATACA [CACACA_site422]	10.4
CCCATGCATTTTTGCACACACATATATTTATAAATA [CACACA_site6785]	8.16
TTATACAGATATTTAACACACATTTTATAAAGTGCC [CACACA_site4851]	6.87
TATTTTATATGATAGGTGCATTTTTTTTTTTTTTTT [GTGCAC_site9757]	10.8
TTAAATTACTAATGTGCACACATACTAACGTTTAAA [CACACA_site3573]	9.21
CTTATTGATTTAAAAAGTACATATATGTATATACAC [XGTACX_site4072]	7.05
AGTGATACTAATTTTTGTACGCATAAAAGAATATTC [XGTACX_site6055]	6.97
TATATAATATAATTGACATGCAACCATTTTCGTGAA [TGCATGCA_site458]	6.84
TGTCGGCTTAGATTAGTGCACTGAAAAATGAAGTAT [GTGCAC_site9919]	10.5
AAAATTTATATAGGCACACAAATAAATTAATACATA [CACACA_site1418]	6.76
TAAGAATTGAAAAAATGTACACAATATAAAATTGAA [XGTACX_site698]	6.88
AAAAGTATATATTCAGTGCATAGTCTTTAAATATAA [GTGCAC_site9522]	8.15
AAAACATTGTTGAACTGTTTTATTTATAAATATAAG [XGTACX_negctrl_site393]	7.02
ATAATTTCATAATACGTGCACATAATATATAAAAAA	10.5
ACATATGAATATAATACACACTTGTATTATTAATAT [CACACA_site8546]	6.85
AAAATATAATATAATGCACACATAAAAAAAAAAAAA [CACACA_site7989]	7.19
AAATAATTAGAAATAGTGCACATAATTAAGGGATAC	10.1
TAAATGTTTCTCAAAAGTACACATGTGATATTTCTT [XGTACX_site2065]	6.84
TATTTTATCATTTGCACACGCACACCGACATAAAAA [CACACA_site4348]	7.71
TACAATTCGTAATACACACACATATAAATAAATATT [CACACA_site7720]	7.28
TTTTATTTATTATTATGTACACACTATATTAAAACA [XGTACX_site1265]	7.13
AAAAAAAAAAACAATACATGCATAATATTAATAAAA [TGCATGCA_site913]	6.96

Sequence	gcPBM binding intensity (ln)
TTTTGTTTTTTCAATGTGCACTTAGGATGTTTTTAT [GTGCAC_site9565]	10.6
GTATATGAGAAAAAAAGTACATGCACAAAATGTATA [XGTACX_site6441]	7.42
ATATAAAATCAACAAAAAAAAAAAATATATATATAT [XGTACX_negctrl_site251]	9.03
AAATATTCATAGTATACACACATTTATTTATAACCA [CACACA_site6502]	6.9
GTAGGCATTAAAAAATGTACAAAATATTATGAATTG [XGTACX_site1615]	6.85
TTTTATAAATACACACGTACGTGTGCATAACGTTTT [XGTACX_site3199]	7.21
ACCTATTTCAAACACACACACACACCCACAAACATA [CACACA_site977]	7.62
CACATAAAATAAGGTGCATGCAAACGAGAAAATAAA [TGCATGCA_site75]	11
AAAAAATAAATAAATACACACACACTAATATATATA [CACACA_site8488]	7.67
TACATATATTTTTATACATGCATAACTTAGGACTTT [TGCATGCA_site113]	7.07
TTTTTTTTTTCTTAGGTGCAAAAAATAAGTATATAT [GTGCAC_site9394]	10.1
GGAGCACCCAGACACACACACACATATATATATATA [CACACA_site336]	9.19
ATATATATATATATTACACACTTTTTCTTTTTTTTT [CACACA_site2780]	9.47
TTTGTGTTTATAAATTGTACAAAGGTGCAAGAAGAA [XGTACX_site2159]	11.2
TTAACAAAACATAAGGTGCTTAAAATTTTATATCAC [GTGCAC_site9839]	7.96
TTATTTATTTATATAGTGCAATAAACACATAAATAG	8
AAAAAAAAAAAAGAAAAATATATATATAAATAAATA [GTGCAC_negctrl_site569]	6.98
AATATAAAAATGCACACACACAAAAAAAAAAAAAAA [CACACA_site6546]	7.37
TCCTTATTTATATAATGTACTTTTTTTTTTCATTTT [XGTACX_site4275]	6.92
TATGTGTATTTATTTGCATGTTGGTTGTATTTTTTC [TGCATGCA_site479]	6.93
CGCGCACCCAGACACACACACACACCGATATATATA [CACACA_site8687]	10.6
AAAAAAAAAAATTAAAGTACAAAAATATTAAAAATA [XGTACX_site6517]	6.8
TACAAATATATAAAATGTACATATATATACATATTA [XGTACX_site3029]	6.92
ACATTATGTCATAAATGTACACATACATATACATAC [XGTACX_site8998]	7.11

Sequence	gcPBM binding intensity (ln)
TTATTTATTCTATGTGCATGTTATTTTTTTTTTTCG [TGCATGCA_site262]	7.6
AATTTGAAATATGTGGTGCAGTTATATAATATGTTT [GTGCAC_site9885]	10.3
TTTCTTTATTTATAATAATTTTTTATTAAAAATAGA [CACACA_negctrl_site1610]	6.78
AGAGACACTTTTTATTGTACAAGAGGAGGTTACCTT [XGTACX_site8768]	6.61
AATTATGCACAAATCACACATATAAAATAAAAAGTG [CACACA_site4474]	7.87
TGCAAGCTTATATAGGTGCACATGTATACGTGTTCA	11.3
ATGAAATATTTATTTGTGCACTTAATTTGTTGGAAA	10.4
ATCTCTACAAAGTGCACACACGTAAAAACATATATA [CACACA_site6046]	10.8
GTCTAAAAATAAAAAGTGCATTTGTTTAATATTTTG	9.52
TTTATATAATTTTTTTGTACATATATATGAATACAT [XGTACX_site2316]	7.11
AAATATTACATTTGTTAAATAATATGTTATACATAA [XGTACX_negctrl_site484]	6.96
TAATAAAAAAAGTGCACACACATAATATTTATATAT [CACACA_site7548]	10.7
AAATATTATAAAAAGGTGCATTTTTATTATATGAGT	11
TTAACAAAATTTCCGTGTACGTAAATAAGAACATAG [XGTACX_site7200]	7.25
AACTCATAGCGGTGTGCACACAAAAAATTAAAAAAA [CACACA_site3033]	8.94
TAAAAATAATATTAATGTACATTACATATTAATATA [XGTACX_site1019]	6.83
TTTTTGTATCCTTTTAATATTAAATAAAAGGAATGT [CACACA_negctrl_site1468]	7.02
AAAATACACGATAGTTGTACATTAAATGTATACAAT [XGTACX_site360]	6.91
TTTTCTCTAAAAAGGTGTACAACTAATAATGCACTG [XGTACX_site6074]	9.09
TTTTTCATTTAGCTTTTACACACTATATATTATTGA [CACACA_site7888]	7.16
GAAGTTAGTGTTGACTGTACATATATATGTATATAT [XGTACX_site7243]	7.21
